Assay results reported in PubChem BioAssay AID1533 (PCMD, 2009).
Among all 160,000 compounds or so, about 45 (0.03%) were called active. Rule as the data show it: active = inhibition mostly above about 34% (no sharp cut-off); inconclusive = no clear call, values can overlap the other calls; inactive = mostly below about 22%. This excerpt belongs to a sample that is enriched for actives.

Target: dTDP-4-dehydrorhamnose reductase (Mycobacterium tuberculosis (strain ATCC 25618 / H37Rv)) + dTDP-4-dehydrorhamnose 3,5-epimerase (Mycobacterium tuberculosis (strain ATCC 25618 / H37Rv)) (UniProt P9WH09+P9WH11)
Experiment: M. tuberculosis RmlC/RmlD coupled enzyme inhibitors, primary screen, biochemical, compound mixtures, 384-well, from 1536-well plates (AID 1533)
Conditions: RmlC+RmlD coupled enzyme assay, percent inhibition, primary screen in compound mixtures, stronger effect = higher value
[1] = measured here: mean retest inhibition, at 5.5 µM

Chain of dTDP-4-dehydrorhamnose reductase (Mycobacterium tuberculosis (strain ATCC 25618 / H37Rv)) + dTDP-4-dehydrorhamnose 3,5-epimerase (Mycobacterium tuberculosis (strain ATCC 25618 / H37Rv)) (P9WH09 whole entry, looked up): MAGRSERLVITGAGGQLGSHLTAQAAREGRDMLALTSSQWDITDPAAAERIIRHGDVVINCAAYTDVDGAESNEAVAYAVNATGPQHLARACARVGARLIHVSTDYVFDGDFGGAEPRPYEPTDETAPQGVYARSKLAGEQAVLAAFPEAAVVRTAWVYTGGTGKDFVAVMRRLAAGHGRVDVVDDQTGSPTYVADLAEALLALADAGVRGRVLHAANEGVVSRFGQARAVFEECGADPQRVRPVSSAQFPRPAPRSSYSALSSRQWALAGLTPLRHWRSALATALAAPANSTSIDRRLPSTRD
Chain of dTDP-4-dehydrorhamnose reductase (Mycobacterium tuberculosis (strain ATCC 25618 / H37Rv)) + dTDP-4-dehydrorhamnose 3,5-epimerase (Mycobacterium tuberculosis (strain ATCC 25618 / H37Rv)) (P9WH11 whole entry, looked up): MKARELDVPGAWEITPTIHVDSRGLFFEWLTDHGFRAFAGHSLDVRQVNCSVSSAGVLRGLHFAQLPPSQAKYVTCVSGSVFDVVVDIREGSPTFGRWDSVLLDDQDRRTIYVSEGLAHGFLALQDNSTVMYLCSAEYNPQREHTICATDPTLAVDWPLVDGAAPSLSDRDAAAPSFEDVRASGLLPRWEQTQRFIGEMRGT

SMILES | inhibition (at 3.6 µM) | inhibition [1] [%]
COc1ccc(CNC(=O)C(Cc2ccccc2)n2cccc2)cc1 (stereo unspecified) | 6.07% (inactive) | –
COc1ccc(C(C(=O)NC(C)(C)C)N(C(=O)Cn2nnc3ccccc32)c2ccc(C(C)=O)cc2)cc1O (stereo unspecified) | 11.7% (inactive) | –
CCn1c(CSCc2c(Cl)cccc2Cl)n[nH]c1=S | -0.03% (inactive) | –
Cc1cc(C(=O)OCC(=O)Nc2nccs2)c2ccccc2n1 | 9.68% (inactive) | –
CC(=O)NC(=S)Nc1ccc(NC(=O)c2cccnc2)cc1 | 2.81% (inactive) | –
CCN1C(=O)/C(=c2\s/c(=C3\Sc4ccccc4N3C)c(=O)n2C)N(C)C1=S | -7.72% (inactive) | –
Cc1cc(Nc2ccc(N3CCOCC3)cc2)c2cccc(C)c2n1 | 35.8% (inactive) | -6.33
COc1cccc(CNn2cn[nH]c2=S)c1OCc1ccccc1 | -3.37% (inactive) | –
O=C(CCS(=O)(=O)c1ccccc1Cl)Nc1ccc(S(=O)(=O)Nc2ncccn2)cc1 | 10% (inactive) | –
COCCSc1nnc(NC(=O)c2cc(OC)c(OC)cc2[N+](=O)[O-])s1 | 15.5% (inactive) | –
S=c1[nH]nc(Nc2ccccc2)s1 | -6.55% (inactive) | –
CC1Cc2ccccc2N1C1=CC(=O)CC(C)(C)C1 (stereo unspecified) | 10.6% (inactive) | –
O=C1C2C3C=CC(C3)C2C(=O)N1c1ccc(S(=O)(=O)Nc2nccs2)cc1 (stereo unspecified) | -2.55% (inactive) | –
CC(=O)N1N=C(c2ccncc2)OC1(Cc1ccccc1)Cc1ccccc1 | 9.53% (inactive) | –
CCN1CCc2nc(NC(=O)c3cc(F)c(F)cc3Cl)sc2C1 | -6.97% (inactive) | –
Cn1nc(C(F)(F)F)c(-c2ccc(F)cc2)c1NC(=O)CSCC(=O)O | 10% (inactive) | –
COc1ccccc1Cn1c(CO)nc2ccccc21 | 17.8% (inactive) | –
Cc1nc2nc(SCC(=O)c3ccccc3)[nH]c2cc1Br | 4.73% (inactive) | –
O=S(=O)(NCc1ccco1)c1cnc(Cl)c(Cl)c1 | 11.4% (inactive) | –
COc1ccc(NC(=O)CSc2ncnc3[nH]ncc23)cc1 | -14.6% (inactive) | –
Cc1c(Cc2ccccc2)c(=O)oc2cc(OCC(N)=O)ccc12 | -14.1% (inactive) | –
CCC1=NN2C(=N)/C(=C/c3cc(C)n(-c4ccccc4)c3C)C(=O)N=C2S1 | -9.8% (inactive) | –
CCC/C(C)=N\Nc1nc2c(c(=O)n(C)c(=O)n2C)n1C | -3.15% (inactive) | –
O=C(O)CCc1nc2cc(Cl)ccc2n(Cc2ccccc2)c1=O | -4.14% (inactive) | –
COc1ccc2[nH]c(=S)cc(C)c2c1 | 1.84% (inactive) | –

SMILES | inhibition (at 3.6 µM) | inhibition [1] [%]
O=C(Cc1ccccc1Cl)N1CCN(c2ccccn2)CC1 | -5.39% (inactive) | –
Cc1c(NC(=O)CN2C(=O)C(=O)N(Cc3ccccc3)C2=O)c(=O)n(-c2ccccc2)n1C | 7.63% (inactive) | –
Cn1c(SCC(=O)Nc2ccc(Cl)cc2)nc(O)cc1=O | 3.67% (inactive) | –
Cc1ccc(NNC(=O)C2CCC2)cc1C | -0.66% (inactive) | –
CCOc1ccc(NC(=S)N2CCCCCC2)cc1 | -16.4% (inactive) | –
CN(CC(=O)Nc1ccccc1F)CC(=O)Nc1ccccc1Br | 27.7% (inactive) | –
COc1ccc(Nc2cc(=O)n(-c3ccccc3)c3c2c(=O)n(C)c(=O)n3C)cc1 | 13.6% (inactive) | –
COc1ccc(OC)c(-n2c(=S)[nH]c3cc(C(=O)N4CCCCC4)ccc3c2=O)c1 | 4.34% (inactive) | –
N#C/C(=C(\O)C(F)(F)F)c1nnc2n1CCCCC2 | 31.1% (inactive) | -1.52
CN(C)c1ccc(/C=C/C(=O)c2ccc(O)cc2)cc1[N+](=O)[O-] | 44.3% (inactive) | 5.01
Cn1nccc1NC(=O)Nc1ccc(OC(F)(F)F)cc1 | -2.41% (inactive) | –
Cc1cc(C)c(NC(=O)CN2C(=O)NC(Cc3ccccc3)C2=O)c(C)c1 (stereo unspecified) | 43.2% (inactive) | 7.39
C=CCSc1nnc(NC(=O)c2ccc(NC(C)=O)cc2)s1 | 2.48% (inactive) | –
CC1=NN(c2ccccc2)C(=O)C1C(=O)c1ccc([N+](=O)[O-])cc1 (stereo unspecified) | 4.71% (inactive) | –
O=C(Nc1ccc(-c2ccc3nncn3n2)cc1)C1CCCCC1 | -6.47% (inactive) | –
O=C(c1ccc(=O)oc1)N1CCC(C(O)(c2ccccc2)c2ccccc2)CC1 | 7.4% (inactive) | –
O=C(Nc1nnc(COc2ccccc2)s1)Nc1ccccc1F | 3.12% (inactive) | –
CN(c1ccccc1)S(=O)(=O)c1cc(C(=O)OCC(=O)N2CCN(C(=O)c3ccco3)CC2)ccc1Cl | 3.76% (inactive) | –
CC(C)c1nc(SCC(=O)NC(=O)NC(C)(C)C)n[nH]1 | -8.54% (inactive) | –
O=[N+]([O-])c1ccc(N=Cc2c(O)ccc3ccccc23)cc1 | -17.6% (inactive) | –
CCOC(=O)CNC(=O)CSc1ccc2nnc(-c3cccnc3)n2n1 | -13.1% (inactive) | –
CCOC(=O)CNc1nc(Cl)nc(Nc2ccccc2)n1 | 0.72% (inactive) | –
CCC1CCCCN1C(=O)CSc1nc2c(c(=O)n(C)c(=O)n2C)n1C (stereo unspecified) | -9.61% (inactive) | –
NC(=O)Cc1ccc2c(c1)[nH]c1ccccc12 | -1.93% (inactive) | –
CCOC(=O)C(CC)/C(C)=N\NC(=O)c1cccc(C)c1 (stereo unspecified) | 9.71% (inactive) | –

SMILES | inhibition (at 3.6 µM) | inhibition [1] [%]
O=C(NC1C2CC3CC(C2)CC1C3)c1ccc(N2CCNCC2)c([N+](=O)[O-])c1 (stereo unspecified) | -17.8% (inactive) | –
CC(C)N(C(=O)CSc1nc(COc2ccccc2)nc2ccccc12)C(C)C | -5.31% (inactive) | –
COc1c(N2CCN(C(=S)Nc3ccccc3F)C(C)C2)c(F)cc2c(=O)c(C(=O)O)cn(C3CC3)c12 (stereo unspecified) | 9.08% (inactive) | –
O=C1C2C3C=CC(C3)C2C(=O)N1c1ccc(-c2nc3ccccc3c(=O)o2)cc1 (stereo unspecified) | 1.56% (inactive) | –
Cc1ccccc1Nc1nc(N)nc(CSc2nnc3ccccn23)n1 | 4.62% (inactive) | –
Cc1ccc(NC(=O)/C(=C\c2ccccc2)NC(=O)c2ccco2)cc1 | 44% (inactive) | 3.08
COc1ccc(/C=C/c2nnc(NC(=O)C(C)C)s2)cc1 | 2.36% (inactive) | –
CN1CCN(C2=NCCO2)CC1 | -5.76% (inactive) | –
CCOC(=O)C1(Cc2cccc(OC)c2)CCN(C(C)CC(C)(C)O)CC1 (stereo unspecified) | 7.5% (inactive) | –
O=[N+]([O-])C(=c1ccc2c(c1)N1C3=C(CCCC3)CC3CCCCC31N=2)[N+](=O)[O-] (stereo unspecified) | -9.85% (inactive) | –
CC(NC(=S)Nc1ccccc1)C(c1cccs1)N1CCOCC1 (stereo unspecified) | 3.55% (inactive) | –
O=S(=O)(NCCc1csc(-c2ccccc2)n1)c1cccnc1 | 4.16% (inactive) | –
C/C(=N/NC(=O)CC(=O)N/N=C(\C)c1ccc([N+](=O)[O-])cc1)c1ccc([N+](=O)[O-])cc1 | 11.2% (inactive) | –
COC(=O)CC1=NN(c2ccccc2)C(=O)C1 | -13% (inactive) | –
Clc1ccc2nc(-c3ccccc3)nc(C(Cl)Cl)c2c1 | 0.32% (inactive) | –
CCn1c2ccccc2c2cc(NC(=O)Nc3ccc([N+](=O)[O-])cc3C)ccc21 | 14.1% (inactive) | –
OCC(O)CN(c1ccccc1)c1ccccc1 (stereo unspecified) | 15.9% (inactive) | –
CC(=O)Nc1ccc(CC#N)cc1 | -7.92% (inactive) | –
CC1=NNC(=O)C1CC(=O)N/N=C/c1ccncc1 (stereo unspecified) | 8.8% (inactive) | –
CCC(C)NC(=O)C1c2ccccc2Oc2ccccc21 (stereo unspecified) | 10.6% (inactive) | –
O=C(COC(=O)/C=C/c1ccc2c(c1)OCO2)NC1CCS(=O)(=O)C1 (stereo unspecified) | -0.46% (inactive) | –
Cc1ccc(NC(=O)NC2CCCCC2)cc1S(=O)(=O)N1CCOCC1 | -9.91% (inactive) | –
CC(C)(C)NC(=O)/C(=C/c1cccnc1)NC(=O)c1ccco1 | -0.65% (inactive) | –
CC(C)=C(NC(=O)c1ccccc1)C(=O)N/N=C(\C)c1ccccc1O | 51.8% (active) | 31.3
COC(=O)c1ccc(COc2ccc(/C=N/NC(=O)C(=O)Nc3ccc(OC)cc3)cc2OC)o1 | -13.4% (inactive) | –

SMILES | inhibition (at 3.6 µM) | inhibition [1] [%]
O=c1[nH]c(CSc2ccccc2)nc2c1oc1ccccc12 | 2.42% (inactive) | –
O=c1ccnc(Nc2ccc(Cl)cc2)[nH]1 | 6.37% (inactive) | –
NS(=O)(=O)c1ccc(NC(=S)NC(=O)c2cccc(Br)c2)cc1 | 4.21% (inactive) | –
CCc1ccc(-n2c(SCc3cc(=O)n4cc(Br)ccc4n3)nc3[nH]ncc3c2=O)cc1 | -10.8% (inactive) | –
Cc1ccc(CSc2nc3[nH]ncc3c(=O)[nH]2)cc1 | 65.1% (inactive) | 4.96
Cn1nc(C(C)(C)C)c([N+](=O)[O-])c1C(N)=O | 11.8% (inactive) | –
O=C(C[n+]1cc(-c2ccc(Cl)c(Cl)c2)n2c1CCC2)c1cccs1 | 2.29% (inactive) | –
C/C(CCc1ccccc1)=N\NC(=O)c1ccc(CN2CCOCC2)cc1 | 6.96% (inactive) | –
O=C(Nc1cccnc1)c1cc([N+](=O)[O-])ccc1Cl | -16% (inactive) | –
COc1ccc(NS(=O)(=O)c2ccc(N3CCOCC3)c(NC(=O)c3ccccc3Br)c2)cc1 | -4.87% (inactive) | –
Cc1ccc(S(=O)(=O)N(C)CC(=O)OCC(=O)Nc2ccccc2)cc1 | 13.5% (inactive) | –
O=C(COC(=O)c1ccc(Cl)nc1)NCc1cccs1 | -9.13% (inactive) | –
O=C1/C(=C/c2cccs2)SC(=S)N1C1CCS(=O)(=O)C1 (stereo unspecified) | 1.03% (inactive) | –
O=C(Nc1ccccc1)Nc1ccc(C(F)(F)F)cn1 | -12.1% (inactive) | –
CN1CCN(c2ncc3c(n2)CC(c2ccccc2F)CC3=O)CC1 (stereo unspecified) | 2.14% (inactive) | –
Cc1ccc(NC(=O)c2ccc(S(=O)(=O)NCC3CCCO3)cc2)cc1C (stereo unspecified) | 0.36% (inactive) | –
COc1ccc2[nH]c(C(=O)Nc3ccccc3Cl)cc2c1 | -0.28% (inactive) | –
COc1ccc([N+](=O)[O-])cc1N(CC(O)CN(CC(C)C)CC(C)C)S(=O)(=O)c1ccc(C)cc1 (stereo unspecified) | 2.56% (inactive) | –
Cn1c(SCC(=O)c2ccc(F)cc2)nnc1-c1ccccn1 | -3.85% (inactive) | –
Cc1c(C)c(C)c2[nH]c(=S)[nH]c2c1C | 4.61% (inactive) | –
COc1ccc(OCC(O)CNCCNc2nccc(C(F)(F)F)n2)cc1 (stereo unspecified) | 42.7% (inactive) | 10.5
CN1CCN(CCNC(=O)Nc2ccc([N+](=O)[O-])cc2)CC1 | 5.16% (inactive) | –
Cc1cc(N2CCN(c3ccc(F)cc3)CC2)n2ncnc2n1 | 15.1% (inactive) | –
